Among the data in PubChem BioAssay (NCI) are growth values, retold here.

SMILES strings stand for the structures. The panel holds about 83,000 compounds, 20% with a hit somewhere; the sample as a whole holds those more often.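 Values shown are percent growth following 48 h exposure of cells in 96-well plates to a single concentration of compound; below 10 was considered active.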 Unmarked numbers belong to inactive results. Activity calls are given as the source filed them.

Common to all, as to experiment: NCI-60 one-dose screen, 48 h (100 = growth as untreated, 0 = no growth, -100 = all killed)
Holding throughout (settings): 10 µM unless noted

Assay [1] deals with NCI-H23 lung.
The test system of assay [2] is NCI-H226 lung.
Assay [3] deals with NCI-H322M lung.
Assay [4] relates to HOP-62 NSCLC.
Assay [5] has as its system NCI-H460 lung.
The test system of assay [6] is HOP-92 NSCLC.
Assay [7] relates to NCI-H522 lung.
The test system of assay [8] is A549/ATCC NSCLC.
Assay [9] has as its system 786-0 renal.
Assay [10] has as its system COLO 205 colon.
Assay [11] deals with DU-145 prostate.
Assay [12] relates to K-562 leukemia.
For assay [13], the system named is MALME-3M melanoma.
Assay [14] has as its system MDA-MB-231 breast.
The test system of assay [15] is RXF 393 renal.
In assay [16] the test system is SF-268 CNS.
Assay [17] concerns SF-295 CNS.
Assay [18] concerns SF-539 CNS.
In assay [19] the test system is UACC-257 melanoma.
Assay [20] has as its system M14 melanoma.

For the molecule `COc1ccc(S(=O)(=O)n2cc(C(=O)C(=O)Nc3ccncc3)c3ccccc32)cc1F`, the growth in [1] was 65.2%; in [2], 82.9%; in assay [3] it was 88.6%; in assay [4], 61.4%; in [5], 69.5%; in assay [6], 62.1%. Also, the growth in assay [7] was 65.3%; in [8], 71%; in [9] it was 84.7%; in assay [10] it was 94%; in [11], 86.4%; in [12], 58.8%. In addition, the growth in assay [13] was 76.4%; in assay [14], 57.1%; in assay [15], 90.9%; in [16], 81.7%; in [17], 43.2%; in assay [18] it was 69.1%. In addition, the growth is 105% in [19] and 93.2% in assay [20].
Regarding `Cc1nn(-c2ccc([N+](=O)[O-])cc2)c2ncnc(NCCc3ccccc3)c12`, the growth is 95.9% in [1]; 97.8% in assay [2]; 116% in assay [3]; 102% in assay [4]; 91.6% in assay [5]; 91.3% in [6]. Moreover, the growth in assay [7] is 107%; in assay [8], 99.8%; in assay [9], 105%; in assay [10], 104%; in assay [11], 110%; in assay [12], 76.8%. Also, the growth in [13] is 121%; in [14], 102%; in assay [15], 102%; in assay [16] it was 94.7%; in assay [17] it was 111%; in assay [18], 99.5%. Moreover, in [19], the growth was 106%.
For `COc1ccc(Nc2nn3c(-c4ccccc4)cc(-c4ccccc4)nc3c2C(N)=O)c(OC)c1`, the growth is 33.5% in [1]; 46.4% in assay [2]; 61.4% in assay [3]; 47.3% in [4]; 20.3% in assay [5]; 70.9% in [6]. Also, the growth in assay [7] is 34.8%; in [8], 24%; in assay [9] it was 67.6%; in assay [10], 53.2%; in assay [11], 38.2%; in assay [12], 58.1%. Also, the growth in assay [13] was 44.7%; in assay [14], 29.3%; in assay [15] it was 84.7%; in [16], 53.4%; in assay [17], 37.5%; in assay [18], 13.4%. Also, the results for the growth in assay [19] and in assay [20] were 62.4% and 51.3%, respectively.
As to `O=[N+]([O-])c1ccc(-c2cn(-c3ccccc3)c(-c3ccccc3)n2)cc1`, the growth is 78.7% in assay [1]; 95.4% in assay [2]; 40.5% in [3]; 62.4% in assay [4]; 35.3% in [5]; 81.2% in [6]. Further, the growth in assay [7] is 44.6%; in assay [8], 55.6%; in assay [9], 92.5%; in [10], 101%; in assay [11], 109%; in [12], 62.5%. For the same molecule, the growth in [13] was 141%; in assay [14], 49.5%; in assay [15], 65.3%; in assay [16] it was 91.4%; in assay [17] it was -21.1% (active); in [18], 116%. Moreover, the growth in assay [19] was -2.3% (active).
Turning to `Oc1ccc(Cl)cc1-c1cc(-c2ccc(F)cc2)n[nH]1`, the growth in [1] is 53.5%; in assay [2] it was 92.7%; in [3], 68.1%; in assay [4], 62.5%; in [5], 42.5%; in assay [6], 64.6%. Also, the growth in assay [7] is 60.9%; in assay [8], 62%; in assay [9], 85.6%; in assay [10] it was 81.7%; in assay [11] it was 75.9%; in assay [12] it was 63.2%. Besides, the growth in [13] was 77.8%; in assay [14], 27.3%; in [15] it was 73.4%; in assay [16], 63.6%; in assay [17], 49.2%; in assay [18], 90.1%. Moreover, the growth in [19] is 96.6%; in assay [20], 76.6%.
Take `O=c1[nH]c(NCc2ccccc2)nc2nc(Nc3ccc(NC(=S)Nc4ccccc4)cc3)nc(-c3ccc(O)cc3O)c12`: the growth in [1] was 99.4%; in assay [2], 89.6%; in assay [3] it was 140%; in [4], 105%; in assay [5], 109%; in [6], 89.5%. Moreover, the growth in assay [7] is 54.2%; in [8], 41.6%; in assay [9], 104%; in assay [10] it was 110%; in assay [11], 116%; in assay [12] it was 63.3%. Also, the growth in assay [13] is 103%; in assay [14], 90.2%; in assay [15], 81.4%; in assay [16] it was 96%; in [17], 147%; in [18], 108%. In [19], the growth was 39.7%.
Turning to `COc1cc2c(cc1OCCCN1CCN(CCCn3c4ccccc4c4ccccc43)CC1)N=C[C@@H]1CCCN1C2=O`, the growth in assay [1] is -30.6% (active); in assay [2], -80.4% (active); in [3] it was -65.5% (active); in [4] it was -66% (active); in assay [5] it was -96.9% (active); in assay [6], -80.5% (active). For the same molecule, the growth in assay [7] was -26.6% (active); in assay [8], -37.5% (active); in [9] it was -70.3% (active); in assay [10], -98.8% (active); in [11], -85.9% (active); in assay [12] it was -50.1% (active). Also, the growth in assay [13] was -82.5% (active); in assay [14], -69.3% (active); in assay [15] it was -78.3% (active); in assay [16], -87.8% (active); in [17] it was -92.3% (active); in [18], -91.3% (active). The growth in assay [19] is -70.3% (active).
For `c1ccc(-c2cn(-c3ccccc3)c(-c3ccccc3)n2)cc1`, the growth is 77.6% in assay [1]; 93.4% in [2]; 104% in assay [3]; 82% in assay [4]; 89.5% in assay [5]; 69.4% in assay [6]. Besides, the growth in assay [7] is 73.9%; in assay [8], 48%; in [9], 71.5%; in [10], 95.2%; in [11], 71.4%; in [12], -51.5% (active). Moreover, the growth in [13] is 95%; in [14], 94.3%; in [15], 79.9%; in [16], 85.5%; in assay [17], 127%; in [18], 73.5%. In addition, in [19], the growth is -45.3% (active).
